Assay results published in PubChem BioAssay (NCATS).
Inconclusive results are not listed. Calls of active or inactive are those of the source. Calls come from the whole dose curve; as a rule, active = well fitted inhibition curve with a large enough effect; inconclusive = small, poorly fitted or top-dose-only effect; inactive = flat fitted curve, though single readings scatter. *1 amine or outer side, *2 acyl side, *3 side chain or, on linkers, in order; H or OH if unused. Where a SMILES comes first, the peptide text is derived from it. Bridges are numbered along the chain shown (N, C = ends). [ ]: non-standard residue; d: D form. The star is where a group is joined. ξ: configuration not given here. X10 = NC1=NCCC(C(N[*:1])C(=O)[*:2])N1; ΔAla(3-NHCONH2) = NC(=O)NC=C(N)C(=O)O; ξβ3hOrn = NCCCC(N)CC(=O)*; Dap = NC[CH](N)C(=O)O

Tested on: Zika virus NS2B-NS3 protease
Experiment: Primary screen GU AMC qHTS for Zika virus inhibitors (AID 1347154); note: nearly all actives have a fitted effect of over 70% in size;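 for activity change, negative = inhibition: 0% = no-inhibitor control and -100% = no-enzyme control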
Conditions: Zika NS2B-NS3 unlinked protease, AMC fluorogenic substrate; series mostly up to 54.1 µM; activity change, negative = inhibition: at the top concentration
How it was run: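 Unlinked Zika NS2B hydrophilic domain–NS3 protease complex at 25 nM in 10 mM Tris-HCl pH 8.0, 0.01% Tween 20, with an AMC peptide substrate. Fluorescence change (340/450 nm) over 15 min at room temperature, normalized to controls, fitted to 4-parameter Hill.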
Potency is the fitted concentration of half-maximal effect.

SMILES | Potency | activity change, negative = inhibition
O=C1OC2(c3ccccc31)c1cc(I)c(O)c(I)c1Oc1c2cc(I)c(O)c1I | 16.1 µM (active) | –
CC(=O)OCC[N+](C)(C)C | inactive | –
C[C@H]1NCc2cc(-c3ccc4c(=O)c(C(=O)O)cn(C5CC5)c4c3OC(F)F)ccc21 | – | -4.99% [at 25.8 µM] (inactive)
COc1cc(NS(=O)(=O)c2ccc(N)cc2)nc(C)n1 | – | -3.77% (inactive)
CC(C(=O)O)c1ccc(/C=C2\CCCCC2=O)cc1 (stereo not drawn) | – | -4.01% (inactive)
O=c1[nH]c2ccccc2c(=O)n1CCCl | – | -2.79% (inactive)
CCCCOC(=O)CCCCCCCCC(=O)OCCCC | – | -1.19% (inactive)
CCOC(=O)C(=O)CCCCCCl | – | 0.643% (inactive)
C/C(=C1\CCOC(=O)S1)N(C=O)Cc1cnc(C)nc1N | – | 2.39% (inactive)
CCOC(=O)c1ccc(O)c(O)c1 | – | -3.25% (inactive)
O=C(O)c1ccc(OCCN2CCCCC2)cc1 | – | 0.736% (inactive)
CC1(C)S[C@@H]2[C@H](NC(=O)C(c3ccccc3)S(=O)(=O)O)C(=O)N2[C@H]1C(=O)O (stereo partly drawn) | – | 3.61% (inactive)
CCNC(=O)NCCCOc1cccc(CN2CCCCC2)c1 | – | 6.13% (inactive)
CO[C@@]1(NC(=O)CSC[C@@H](N)C(=O)O)C(=O)N2C(C(=O)O)=C(CSc3nnnn3C)CS[C@@H]21 | – | 0.699% (inactive)
Nc1c(NC/C=C\COc2cc(CN3CCCCC3)ccn2)c(=O)c1=O | – | -2.44% [at 25.8 µM] (inactive)
C=CC[N+]1([C@H]2C[C@H]3[C@@H]4CC[C@H]5C[C@H](OC(C)=O)[C@@H](N6CCCCC6)C[C@]5(C)[C@H]4CC[C@]3(C)[C@H]2OC(=O)CC)CCCCC1 | – | -0.881% (inactive)
CCCc1c2oc(C(=O)O)cc(=O)c2cc2c(=O)cc(C(=O)O)n(CC)c12 | – | -2.04% (inactive)
CCCCCCn1c(=O)c2c(ncn2C)n(C)c1=O | – | 5.34% (inactive)
CO/N=C(/C(=O)N[C@@H]1C(=O)N2C(C(=O)O)=C(Cn3nnc(C)n3)CS[C@H]12)c1csc(N)n1 | – | -4.25% (inactive)

SMILES | Potency | activity change, negative = inhibition
Cc1c(C)c2c(c(C)c1OC(=O)CCC(=O)OCCO)CC[C@@](C)(CCC[C@H](C)CCC[C@H](C)CCCC(C)C)O2 | – | 3.43% (inactive)
CCOC(=O)c1ccc(NC(=O)CN2CCCCC2)cc1 | – | -0.422% (inactive)
CC(=O)O[C@H]1CC[C@@]2(C)C(=CC[C@@H]3[C@@H]2CC[C@]2(C)C(C(C)=O)=CC[C@@H]32)C1 | – | -4.58% (inactive)
O=C(O)c1[nH]n(-c2ccc(S(=O)(=O)O)cc2)c(=O)c1N=Nc1ccc(S(=O)(=O)O)cc1 | – | -15.5% (inactive)
CN1C(=O)c2ccccc2C1=O | – | 1.93% [at 104 µM] (inactive)
Cc1cccc(OCC(O)CNC(C)(C)C)c1C (stereo not drawn) | – | -1.44% (inactive)
Cc1ccc(-c2ccccc2C#N)cc1 | – | -4.98% (inactive)
CC[C@@H]([C@H](C)O)n1ncn(-c2ccc(N3CCN(c4ccc(OC[C@@H]5CO[C@@](Cn6cncn6)(c6ccc(F)cc6F)C5)cc4)CC3)cc2)c1=O | – | 0.377% (inactive)
NCCCC(N)CC(=O)NCC1NC(=O)C(CO)NC(=O)C(N)CNC(=O)C(C2CCN=C(N)N2)NC(=O)C(=CNC(N)=O)NC1=O (stereo not drawn) (H-[Dap]S[Dap](ξβ3hOrn)[ΔAla(3-NHCONH2)][X10]; lactam 1-C; configuration not given here) | – | -2.82% [at 0.59 µM] (inactive)
CC(C)OP(=O)(CP(=O)(OC(C)C)OC(C)C)OC(C)C | – | -6.33% (inactive)
CN1CC[C@H](c2c(O)cc(O)c3c(=O)cc(-c4ccccc4Cl)oc23)[C@H](O)C1 | – | 1.99% (inactive)
Cc1cccc(C)c1NC(=O)c1ccc(N)cc1 | – | 0.553% (inactive)
COc1cc(C(=O)OC(COCCC(C)C)CN2CCOCC2)cc(OC)c1OC (stereo not drawn) | – | -4.8% (inactive)
O=C(c1ccco1)N1CCNCC1 | – | 0.975% (inactive)
Cc1nc2n(c(=O)c1CCN1CCC(C(=O)c3ccc(F)cc3)CC1)CCS2 | – | -2.06% (inactive)
C/C(=N/NC(=O)c1ccncc1)C(=O)O | – | 19.1% (inactive)
O=C1Nc2ccccc2C1(c1ccc(O)cc1)c1ccc(O)cc1 | – | -4.11% (inactive)
CCCCCC1Nc2cc(C(F)(F)F)c(S(N)(=O)=O)cc2S(=O)(=O)N1 (stereo not drawn) | – | -11.6% (inactive)
Cc1oc(=O)oc1COC(=O)[C@@H]1N2C(=O)[C@@H](NC(=O)[C@H](N)c3ccccc3)[C@H]2SC1(C)C | – | -5.76% (inactive)
